Usually inhibition stands for the relative decrease from the control value, in per cent.

Out of some 290,000 compounds screened, about 490 (0.17%) were called active. The list comes from a sample in which actives are over-represented; it also holds similar structures and randomly drawn compounds. A number with no mark means an inactive call. Cut-off read from the data, not from the text of the source: active = inhibition above about 37%; inactive = the rest.

A short description of the test: compounds displacing fluorescent DNA intercalator, primary screen, artefact control for HCV NS3 helicase inhibitor project, biochemical, FID fluorescence (AID 1845).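 Note: 0% = vehicle and 100% = reference compound; higher means more ethidium bromide displaced from hairpin DNA.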 As to conditions: DNA fluorescent intercalator displacement, at 7.9 µM, stronger effect = higher value.
On to `CCN(CC)CCNC(=O)Cn1cnc2sc(C)c(S(=O)(=O)N3CCOCC3)c2c1=O`, for which the inhibition is 11.1%. As for `Cc1ccoc1C(=O)Nc1cccc(Oc2ccccc2)c1`, the figure is -5.38%; as for `Cc1cc(-c2nnc(CCC(=O)NC(c3ccccc3)c3ccccc3)o2)no1`, -7.1%. Regarding `Cc1ccc(C(C)C)c(OCCSc2nc3ccccc3n2CC(=O)O)c1`, the inhibition is -11.6%. On to `CC1CC(C)CN(CCCNC(=O)Cn2ncc3c([nH]c4ccccc43)c2=O)C1` (stereo not given), for which the inhibition is 5.73%. With `Cc1c2cnn(CC(=O)NCCCN3CC(C)CC(C)C3)c(=O)c2c(C)n1Cc1ccc(Cl)cc1` (stereo not given), the inhibition was 37.1% (active). Then `CCc1ccc(C(CNc2nc(C(F)(F)F)nc3ccccc23)N(C)C)cc1` (stereo not given), with 39.5% (active); and `S=C(Nc1ccc(Cl)cc1Cl)N1CCCC1`, with 0.9%; and `CN(CC(=O)Nc1c(Cl)cccc1Cl)C(=O)CNC(=O)C1CCCCC1`, with -9.61%. For the compound `NC(=O)C1CC(=O)N(c2ccc(OCC(=O)NCc3ccccc3)cc2)C1` (stereo not given), the inhibition is -4.26%. For the compound `COc1ccc(Br)cc1CN(C)CC(=O)Nc1cc([N+](=O)[O-])ccc1OC`, the inhibition is 0.14%. `Cn1c(=O)c2ccccc2n(CC(=O)Nc2ccc3c(c2)OCCO3)c1=O`: the inhibition is -7.1%. Then `Cc1cc([N+](=O)[O-])ccc1NC(=O)c1ccc(NC(=O)C(C)C)cc1`, with -1.34%; and `O=S(=O)(NCC1CC1)c1ccc(F)c(Cl)c1`, with -2.55%; and `CCOC(OCC)c1ccc(/C=C\c2nccc(N)n2)cc1`, with -11.1%. For the compound `Cn1ccc(=Nc2ccc(NC(=O)c3ccc(N=c4ccn(C)c5ccc([N+](=O)[O-])cc45)cc3)cc2)cc1`, the inhibition is 99% (active). As for `COc1ccc(N2CCN(CCNC(=O)Nc3cc(Cl)ccc3Cl)CC2)cc1`, the figure is 21%; as for `Clc1cc(NC2CCCCC2)ncn1`, -15.2%. As for `COc1ccc(-c2noc(CCCC(=O)NC3CCCC3)n2)cc1OC`, the figure is -34.4%. Consider `C#CCOCCOCCOCCNc1nc(N2CCN(C(=O)[C@H](C(C)C)n3cc(CCO)nn3)CC2)nc(N2CCN(C(=O)[C@H](C(C)C)n3cc(CCO)nn3)CC2)n1`, for which the inhibition was -49.9%. Then `O=C(Nc1ccc(C(=O)N2CCCCC2)cc1)c1cccc([N+](=O)[O-])c1`, with -20.2%.

On to `Cc1cc(O)c(C(=O)/C=C/c2c(F)c(F)c(F)c(F)c2F)c(=O)o1`, for which the inhibition was -15.9%. As for `CN1CCN(NC(=O)Nc2ccc(Br)cc2)CC1`, the inhibition was -5.13%.

For the compound `CN1C(=O)/C(=C/c2ccc(C(=O)NC3CCCC3)cc2)Oc2ccccc21`, the inhibition is 1.1%. On to `CCN(C(=O)CN1C(=O)/C(=C/c2ccc(F)cc2)SC1=S)C1CCS(=O)(=O)C1` (stereo not given), for which the inhibition was -43.9%. Take `COc1ccccc1N1CCN(c2ncnc3sc(C)c(-c4ccccc4)c23)CC1`: the inhibition is -38.6%. In the case of `Cc1cc(C)c2nc(SCCC#N)nc(C)c2c1`, the inhibition was -17%.

With `CC(=N\NC(=O)c1cc(Br)ccc1O)/C(=N/O)C(=O)Nc1ccccc1`, the inhibition was -11.2%.

Consider `CC(CN1CCCCC1)c1ccccc1` (stereo not given), for which the inhibition is 4.77%. Take `CC(C)C[C@@H](COc1ccccc1)N1CCN(CC(C)C)CCC1=O`: the inhibition was -13.2%.

Turning to `CCCCCC1CC(COc2ccccc2)OC1=O` (stereo not given), the inhibition is -26.6%. As to `CCOC(=O)c1c(NC(=S)NC)sc2c1CCCC2`, the inhibition was -4.6%. As for `COc1ccc(NC(=O)CCS(=O)(=O)c2cc3c(cc2Cl)NC(=O)CO3)cc1OC`, the figure is -5.06%.

As for `CCOC(=O)c1c(NC(=O)C2CCN(S(=O)(=O)c3ccc(Cl)cc3)CC2)sc2c1CCCC2`, the inhibition is 43.9% (active). Consider `C#CCOCCOCCOCCNc1nc(N2CCN(C(=O)C(Cc3ccc(O)cc3)n3cc(C(N)CC(C)C)nn3)CC2)nc(N2CCN(C(=O)C(Cc3ccc(O)cc3)n3cc(C(N)C(C)CC)nn3)CC2)n1` (stereo not given), for which the inhibition is 46.3% (active).

Regarding `COc1ccc(C(=O)N2CCCCC2C(=O)Nc2ccc(-n3nc(C)cc3C)cc2)o1` (stereo not given), the inhibition was -43.5%. Turning to `COc1ccc(CC(=O)NC2CCSc3ccccc32)cc1OC` (stereo not given), the inhibition is -19.9%.

On to `CC1CN(C(=O)CCC(=O)NC2CCN(Cc3ccccc3)CC2)c2ccccc2O1` (stereo not given), for which the inhibition is 2.82%. Take `Cc1ccc(C(C(=O)NCC2CCCO2)N(C(=O)c2snc(C(N)=O)c2N)c2ccc(C(C)C)cc2)o1` (stereo not given): the inhibition is -41%.

On to `Cc1c2cnn(CC(=O)NCc3ccccn3)c(=O)c2c(C)n1Cc1ccc(Cl)cc1`, for which the inhibition was -39%. `CCC1CCCCN1CCCNC(=O)Cn1nc(-c2ccccc2)ccc1=O` (stereo not given): the inhibition is 0.11%.

On to `Cc1cc(C)n(CCNS(=O)(=O)c2ccc(Cl)cc2)n1`, for which the inhibition was -8.78%. Then `COc1ccccc1NC(=O)C(C)OC(=O)CC1CCCC1` (stereo not given), with -26.3%; and `CCN1CCN(c2ccc(S(=O)(=O)N3CCCCC3)cc2NC(=O)Cc2c(Cl)cccc2Cl)CC1`, with 24.2%; and `COc1ccc(CC(=O)N/N=C(\C)c2ccccn2)cc1`, with -6.95%.

As to `CC(C)c1ccc(Nc2nnc(SCC(=O)c3nnc(-c4ccccc4)o3)s2)cc1`, the inhibition is -16.9%. As for `CCN(CC)CCOc1ccc2c(c1)C(=NNC(=O)c1ccccn1)c1cc(OCCN(CC)CC)ccc1-2`, the figure is 98.8% (active); as for `Cc1nnc(SCC(=O)N2c3ccccc3C(C)(c3ccc(Cl)cc3)CC2(C)C)s1` (stereo not given), -27.2%; as for `O=C(NCC(=O)N1CCN(c2ccccc2O)CC1)c1ccc2ccccc2c1`, -38.7%. Regarding `CN(C)CCNC(=O)/C(=C/c1cccc([N+](=O)[O-])c1)NC(=O)c1ccccc1`, the inhibition is 14.4%.

The values above are taken from PubChem BioAssay AID1845 (The Scripps Research Institute Molecular Screening Center, 2009).
